Data published in the supplement of paper PMC4022240.
± gives the standard deviation.

Assays:
Assay in all cases: peptide microarray binding signal (635 nm), min-max normalized on array (fraction of array maximum); higher = stronger binding
[1] = target: T1, HaloTag-ATRX ADD domain (163-292)
T1 chain: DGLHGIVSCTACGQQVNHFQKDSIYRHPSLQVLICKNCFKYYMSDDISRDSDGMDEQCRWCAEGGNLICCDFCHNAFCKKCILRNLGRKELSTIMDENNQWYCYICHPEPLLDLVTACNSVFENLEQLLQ
In short: (§1)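 Triplicate spots of histone 13-mer peptide–cellulose conjugates with a Cy3 tracer were printed on nitrocellulose and probed for 1 h at 4°C with biotin-labelled HaloTag reader fusions (10 nM to 1 μM) plus streptavidin-Alexa Fluor 647 or rabbit histone antibodies (1:10,000 to 1:2,000) plus anti-rabbit Alexa 647. An Axon GenePix 4000B read the 635 nm channel. Binding signal is the spot-triplicate mean intensity after min-max scaling within each library.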

[2] = target: HaloTag-ING2 PHD (mouse Ing2 200-280)
In short: as §1

[3] = target: anti-H3K4me3 antibody ab8580
In short: as §1

[4] = target: anti-H3K9me3 antibody ab8898
In short: as §1

[5] = peptide region: H4 16-28, peptide modifications: H4R19me2s H4K20me3, binder concentration: 1:2,000 dilution
[6] = peptide region: H4 16-28, peptide modifications: H4R19me2s H4K20me3, binder concentration: 1:10,000 dilution
[7] = peptide region: H4 16-28, peptide modifications: H4R19me2s, binder concentration: 1:2,000 dilution
[8] = peptide region: H4 16-28, peptide modifications: H4R23cit, binder concentration: 1:2,000 dilution
[9] = peptide region: H4 16-28, peptide modifications: H4R23cit, binder concentration: 1:10,000 dilution
[10] = peptide region: H4 16-28, peptide modifications: H4R23me1, binder concentration: 1:2,000 dilution
[11] = peptide region: H4 16-28, peptide modifications: H4R23me2a, binder concentration: 1:2,000 dilution
[12] = peptide region: H4 16-28, peptide modifications: H4R23me2s, binder concentration: 1:2,000 dilution
[13] = peptide region: H4 38-50, binder concentration: 1:2,000 dilution
[14] = peptide region: H4 38-50, binder concentration: 1:10,000 dilution
[15] = peptide region: H4 38-50, peptide modifications: H4K44ac H4R45me1, binder concentration: 1:2,000 dilution
[16] = peptide region: H4 38-50, peptide modifications: H4K44ac H4R45me1, binder concentration: 1:10,000 dilution
[17] = peptide region: H4 38-50, peptide modifications: H4K44ac, binder concentration: 1:2,000 dilution
[18] = peptide region: H4 38-50, peptide modifications: H4K44ac, binder concentration: 1:10,000 dilution
[19] = peptide region: H4 38-50, peptide modifications: H4K44me1, binder concentration: 1:2,000 dilution
[20] = peptide region: H4 38-50, peptide modifications: H4K44me1, binder concentration: 1:10,000 dilution
[21] = peptide region: H4 38-50, peptide modifications: H4K44me1 H4R45cit, binder concentration: 1:2,000 dilution
[22] = peptide region: H4 38-50, peptide modifications: H4K44me1 H4R45cit, binder concentration: 1:10,000 dilution
[23] = peptide region: H4 38-50, peptide modifications: H4K44me1 H4R45me1, binder concentration: 1:2,000 dilution
[24] = peptide region: H4 38-50, peptide modifications: H4K44me1 H4R45me1, binder concentration: 1:10,000 dilution

KRHRKVLRDNIQG [H4 16-28 K R H Rme2s Kme3 V L R D N I Q G]
peptide microarray binding signal ([1]; peptide region: H4 16-28, peptide modifications: H4R19me2s H4K20me3, binder concentration: 50 nM): 0.006019 ± 4.1e-05
peptide microarray binding signal ([1]; peptide region: H4 16-28, peptide modifications: H4R19me2s H4K20me3, binder concentration: 500 nM): 0.00524 ± 0.00012
peptide microarray binding signal ([2]; peptide region: H4 16-28, peptide modifications: H4R19me2s H4K20me3, binder concentration: 10 nM): 0.01444 ± 0.00013
peptide microarray binding signal ([2]; peptide region: H4 16-28, peptide modifications: H4R19me2s H4K20me3, binder concentration: 100 nM): 0.0125 ± 0.00075
peptide microarray binding signal [3, 5]: 0.0051 ± 0.00088
peptide microarray binding signal [3, 6]: 0.00451 ± 0.0013
peptide microarray binding signal [4, 5]: 0.00438 ± 0.0021
peptide microarray binding signal [4, 6]: 0.00663 ± 0.00022

KRHRKVLRDNIQG [H4 16-28 K R H Rme2s K V L R D N I Q G]
peptide microarray binding signal ([1]; peptide region: H4 16-28, peptide modifications: H4R19me2s, binder concentration: 500 nM): 0.000524 ± 1.4e-05
peptide microarray binding signal ([2]; peptide region: H4 16-28, peptide modifications: H4R19me2s, binder concentration: 100 nM): 0
peptide microarray binding signal [3, 7]: 0.000491 ± 9.2e-05
peptide microarray binding signal [4, 7]: 3.02e-05 ± 3.4e-07

KRHRKVLRDNIQG [H4 16-28 K R H R K V L Rcit D N I Q G]
peptide microarray binding signal ([1]; peptide region: H4 16-28, peptide modifications: H4R23cit, binder concentration: 50 nM): 0.00241 ± 3.7e-05
peptide microarray binding signal ([1]; peptide region: H4 16-28, peptide modifications: H4R23cit, binder concentration: 500 nM): 0.00457 ± 0.00023
peptide microarray binding signal ([2]; peptide region: H4 16-28, peptide modifications: H4R23cit, binder concentration: 10 nM): 0.00597 ± 0.00064
peptide microarray binding signal ([2]; peptide region: H4 16-28, peptide modifications: H4R23cit, binder concentration: 100 nM): 0.00291 ± 0.00024
peptide microarray binding signal [3, 8]: 0.000925 ± 1.6e-05
peptide microarray binding signal [3, 9]: 0.002 ± 0.00019
peptide microarray binding signal [4, 8]: 0.000544 ± 6.6e-05
peptide microarray binding signal [4, 9]: 0.00115

KRHRKVLRDNIQG [H4 16-28 K R H R K V L Rme D N I Q G]
peptide microarray binding signal ([1]; peptide region: H4 16-28, peptide modifications: H4R23me1, binder concentration: 500 nM): 0.000143 ± 4.6e-06
peptide microarray binding signal ([2]; peptide region: H4 16-28, peptide modifications: H4R23me1, binder concentration: 100 nM): 0.000354 ± 4.1e-06
peptide microarray binding signal [3, 10]: 0.000132 ± 1.5e-06
peptide microarray binding signal [4, 10]: 1.51e-05 ± 1.7e-07

KRHRKVLRDNIQG [H4 16-28 K R H R K V L Rme2a D N I Q G]
peptide microarray binding signal ([1]; peptide region: H4 16-28, peptide modifications: H4R23me2a, binder concentration: 500 nM): 0.0285 ± 0.039
peptide microarray binding signal ([2]; peptide region: H4 16-28, peptide modifications: H4R23me2a, binder concentration: 100 nM): 0.000425 ± 4.9e-06
peptide microarray binding signal [3, 11]: 7.55e-05 ± 8.5e-07
peptide microarray binding signal [4, 11]: 0

KRHRKVLRDNIQG [H4 16-28 K R H R K V L Rme2s D N I Q G]
peptide microarray binding signal ([1]; peptide region: H4 16-28, peptide modifications: H4R23me2s, binder concentration: 500 nM): 0.000333 ± 1.9e-05
peptide microarray binding signal ([2]; peptide region: H4 16-28, peptide modifications: H4R23me2s, binder concentration: 100 nM): 0.000354 ± 1.5e-05
peptide microarray binding signal [3, 12]: 0.000849 ± 0.00028
peptide microarray binding signal [4, 12]: 1.51e-05 ± 1.7e-07

ARRGGVKRISGLI [H4 38-50 A R R G G V K R I S G L I]
peptide microarray binding signal ([1]; peptide region: H4 38-50, binder concentration: 50 nM): 0.00398 ± 0.00022
peptide microarray binding signal ([1]; peptide region: H4 38-50, binder concentration: 500 nM): 0.00614 ± 6.4e-05
peptide microarray binding signal ([2]; peptide region: H4 38-50, binder concentration: 10 nM): 0.003641 ± 3.4e-05
peptide microarray binding signal ([2]; peptide region: H4 38-50, binder concentration: 100 nM): 0.0105 ± 0.00039
peptide microarray binding signal [3, 13]: 0.000434 ± 8.7e-06
peptide microarray binding signal [3, 14]: 0.000913
peptide microarray binding signal [4, 13]: 0.000151 ± 1.6e-06
peptide microarray binding signal [4, 14]: 0.000634 ± 1.2e-05

ARRGGVKRISGLI [H4 38-50 A R R G G V Kac Rme I S G L I]
peptide microarray binding signal ([1]; peptide region: H4 38-50, peptide modifications: H4K44ac H4R45me1, binder concentration: 50 nM): 0.0131 ± 0.00062
peptide microarray binding signal ([1]; peptide region: H4 38-50, peptide modifications: H4K44ac H4R45me1, binder concentration: 500 nM): 0.01695 ± 5.7e-05
peptide microarray binding signal ([2]; peptide region: H4 38-50, peptide modifications: H4K44ac H4R45me1, binder concentration: 10 nM): 0.0235 ± 0.0022
peptide microarray binding signal ([2]; peptide region: H4 38-50, peptide modifications: H4K44ac H4R45me1, binder concentration: 100 nM): 0.048 ± 0.0095
peptide microarray binding signal [3, 15]: 0.00338 ± 0.00048
peptide microarray binding signal [3, 16]: 0.00685 ± 0.0005
peptide microarray binding signal [4, 15]: 0.00296 ± 0.00039
peptide microarray binding signal [4, 16]: 0.00306 ± 4.5e-05

ARRGGVKRISGLI [H4 38-50 A R R G G V Kac R I S G L I]
peptide microarray binding signal ([1]; peptide region: H4 38-50, peptide modifications: H4K44ac, binder concentration: 50 nM): 0.00298 ± 0.00042
peptide microarray binding signal ([1]; peptide region: H4 38-50, peptide modifications: H4K44ac, binder concentration: 500 nM): 0.002238 ± 1.9e-05
peptide microarray binding signal ([2]; peptide region: H4 38-50, peptide modifications: H4K44ac, binder concentration: 10 nM): 0.00477 ± 0.00013
peptide microarray binding signal ([2]; peptide region: H4 38-50, peptide modifications: H4K44ac, binder concentration: 100 nM): 0.00751 ± 0.00045
peptide microarray binding signal [3, 17]: 0.00347 ± 0.0006
peptide microarray binding signal [3, 18]: 0.00251 ± 5.9e-05
peptide microarray binding signal [4, 17]: 0.00142 ± 3.6e-05
peptide microarray binding signal [4, 18]: 0.00138 ± 4.9e-05

ARRGGVKRISGLI [H4 38-50 A R R G G V Kme R I S G L I]
peptide microarray binding signal ([1]; peptide region: H4 38-50, peptide modifications: H4K44me1, binder concentration: 50 nM): 0.00765 ± 0.00015
peptide microarray binding signal ([1]; peptide region: H4 38-50, peptide modifications: H4K44me1, binder concentration: 500 nM): 0.0147 ± 0.0013
peptide microarray binding signal ([2]; peptide region: H4 38-50, peptide modifications: H4K44me1, binder concentration: 10 nM): 0.01074 ± 8.4e-05
peptide microarray binding signal ([2]; peptide region: H4 38-50, peptide modifications: H4K44me1, binder concentration: 100 nM): 0.0234 ± 0.0011
peptide microarray binding signal [3, 19]: 0.00691 ± 0.00072
peptide microarray binding signal [3, 20]: 0.00719 ± 0.00029
peptide microarray binding signal [4, 19]: 0.00751 ± 0.0003
peptide microarray binding signal [4, 20]: 0.00703 ± 0.0019

ARRGGVKRISGLI [H4 38-50 A R R G G V Kme Rcit I S G L I]
peptide microarray binding signal ([1]; peptide region: H4 38-50, peptide modifications: H4K44me1 H4R45cit, binder concentration: 50 nM): 0.00502 ± 0.00054
peptide microarray binding signal ([1]; peptide region: H4 38-50, peptide modifications: H4K44me1 H4R45cit, binder concentration: 500 nM): 0.0041 ± 5.8e-05
peptide microarray binding signal ([2]; peptide region: H4 38-50, peptide modifications: H4K44me1 H4R45cit, binder concentration: 10 nM): 0.00603 ± 0.00023
peptide microarray binding signal ([2]; peptide region: H4 38-50, peptide modifications: H4K44me1 H4R45cit, binder concentration: 100 nM): 0.00652 ± 0.0007
peptide microarray binding signal [3, 21]: 0.00106 ± 0.00014
peptide microarray binding signal [3, 22]: 0.0016 ± 2.7e-05
peptide microarray binding signal [4, 21]: 0.00074 ± 1.7e-05
peptide microarray binding signal [4, 22]: 0.00133 ± 2.3e-05

ARRGGVKRISGLI [H4 38-50 A R R G G V Kme Rme I S G L I]
peptide microarray binding signal ([1]; peptide region: H4 38-50, peptide modifications: H4K44me1 H4R45me1, binder concentration: 50 nM): 0.0377 ± 0.00093
peptide microarray binding signal ([1]; peptide region: H4 38-50, peptide modifications: H4K44me1 H4R45me1, binder concentration: 500 nM): 0.0199 ± 0.00027
peptide microarray binding signal ([2]; peptide region: H4 38-50, peptide modifications: H4K44me1 H4R45me1, binder concentration: 10 nM): 0.0751 ± 0.0022
peptide microarray binding signal ([2]; peptide region: H4 38-50, peptide modifications: H4K44me1 H4R45me1, binder concentration: 100 nM): 0.031 ± 0.0006
peptide microarray binding signal [3, 23]: 0.00727 ± 0.00021
peptide microarray binding signal [3, 24]: 0.02163 ± 0.00021
peptide microarray binding signal [4, 23]: 0.0055 ± 9.8e-05
peptide microarray binding signal [4, 24]: 0.02058 ± 0.00019
